Values joined by “and” are separate entries in the source; they are usually repeats but may differ in a detail not shown here. Identical values can stand only once. Records with an inconclusive call do not appear. A call without a number means that no potency is given here. Some compounds were tested as several samples or in several runs, with calls that do not always agree. Active and inactive are the calls of the source. Unless noted, the call rests on the fitted dose curve; in most records, active means well fitted curve in the direction sought with a large enough effect in the repeat runs; inconclusive means weak or mixed curves; inactive means no such curve, though single readings can be large; an effect the other way counts as inactive or inconclusive.
How the values were obtained:
[1] = qHTS assay to identify small molecule antagonists of the thyroid receptor (TR) signaling pathway - cell viability counter screen (AID 743064); conditions: GH3.TRE-Luc viability, CellTiter-Fluor, 24 h; series mostly up to 70.3 µM; further: nearly all actives have a fitted effect of over 50% in size; further: potency means the concentration at half of the fitted maximal effect
Outline: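 Viability of T3-stimulated (1 nM final) GH3.TRE-Luc cells is measured by CellTiter-Fluor fluorescence after 23.5 h compound exposure at 37 °C plus 30 min reagent incubation.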

[2] = qHTS assay to identify small molecule antagonists of the thyroid receptor (TR) signaling pathway (AID 743065); conditions: GH3.TRE-Luc, T3-stimulated luciferase inhibition, 23.5 h; series mostly up to 70.3 µM; further: nearly all actives have a fitted effect of over 55% in size; further: potency means the concentration at half of the fitted maximal effect
Outline: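 GH3.TRE-Luc rat pituitary cells (two TREs driving luciferase) were dosed with compound, then stimulated with 1 nM T3 (final) for 23.5 h at 37 C. ONE-Glo luminescence was the read-out, with CellTiter-Fluor fluorescence as the cytotoxicity counter-screen.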

[3] = test system: thyroid hormone receptor (rat, GH3 cells); experiment: qHTS assay to identify small molecule agonists of the thyroid receptor (TR) signaling pathway (AID 743066; calls by dose curve); conditions: GH3.TRE-Luc cells, TR agonist luciferase, 24 h; series mostly up to 83.9 µM
[4] = qHTS assay to identify small molecule antagonists of the estrogen receptor alpha (ER-alpha) signaling pathway - cell viability counter screen (AID 743074; calls by dose curve;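 further: HEK293 cells carrying ER-alpha-UAS-bla reporter stimulated with 17beta-estradiol; nearly all actives have a fitted effect of over 45% in size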); conditions: ERalpha-bla HEK293 viability, CellTiter-Glo luminescence, 18 h; series mostly up to 69.4 µM
[5] = qHTS assay to identify small molecule antagonists of the estrogen receptor alpha (ER-alpha) signaling pathway using the BG1 cell line - cell viability counter screen (AID 743081); conditions: BG1Luc4E2 viability, CellTiter-Fluor, 22 h; series mostly up to 70.3 µM;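 further: compound given together with 17beta-estradiol as the ER stimulus; nearly all actives have a fitted effect of over 45% in size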
Aromatase (Homo sapiens) = Aromatase (Homo sapiens) (UniProt P11511); experiment: qHTS assay to identify aromatase inhibitors (AID 743083); conditions: MCF-7 aro ERE, testosterone-driven ERE luciferase, 24 h; series mostly up to 70.3 µM; further: nearly all actives have a fitted effect of over 55% in size; further: potency means the concentration at half of the fitted maximal effect
Aromatase (Homo sapiens), sequence (P11511 whole entry, looked up): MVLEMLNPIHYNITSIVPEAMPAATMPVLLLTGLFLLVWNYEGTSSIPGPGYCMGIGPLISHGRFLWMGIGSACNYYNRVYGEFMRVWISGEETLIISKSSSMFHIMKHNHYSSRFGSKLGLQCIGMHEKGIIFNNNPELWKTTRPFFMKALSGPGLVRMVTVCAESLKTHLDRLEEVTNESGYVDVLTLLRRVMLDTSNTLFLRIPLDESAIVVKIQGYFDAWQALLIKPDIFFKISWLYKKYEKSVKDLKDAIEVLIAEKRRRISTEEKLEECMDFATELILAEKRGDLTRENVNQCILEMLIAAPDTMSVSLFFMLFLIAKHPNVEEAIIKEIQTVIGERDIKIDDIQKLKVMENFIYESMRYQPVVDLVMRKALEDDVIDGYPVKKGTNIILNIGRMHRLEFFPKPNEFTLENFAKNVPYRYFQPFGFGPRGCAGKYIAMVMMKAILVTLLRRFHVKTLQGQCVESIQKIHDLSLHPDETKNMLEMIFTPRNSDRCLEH

[6] = qHTS assay to identify aromatase inhibitors - cell viability counter screen (AID 743084); conditions: MCF-7 aro ERE viability, CellTiter-Fluor, 24 h; series mostly up to 70.3 µM;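 further: cells stimulated with testosterone during compound exposure; nearly all actives have a fitted effect of over 55% in size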; further: potency means the concentration at half of the fitted maximal effect
[7] = biological target: Aryl hydrocarbon receptor (Homo sapiens) (UniProt P35869); experiment: qHTS assay to identify small molecule that activate the aryl hydrocarbon receptor (AhR) signaling pathway (AID 743085); conditions: HepG2 AhR-luc (HG2L7.5c1), luciferase, 24 h; series mostly up to 70.3 µM; further: nearly all actives have a fitted effect of over 15% in size; further: potency means the concentration at half of the fitted maximal effect;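 on activation: HG2L7.5c1 human HepG2 liver cells with stably integrated DRE-driven firefly reporter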
Aryl hydrocarbon receptor (Homo sapiens), sequence (P35869 whole entry, looked up): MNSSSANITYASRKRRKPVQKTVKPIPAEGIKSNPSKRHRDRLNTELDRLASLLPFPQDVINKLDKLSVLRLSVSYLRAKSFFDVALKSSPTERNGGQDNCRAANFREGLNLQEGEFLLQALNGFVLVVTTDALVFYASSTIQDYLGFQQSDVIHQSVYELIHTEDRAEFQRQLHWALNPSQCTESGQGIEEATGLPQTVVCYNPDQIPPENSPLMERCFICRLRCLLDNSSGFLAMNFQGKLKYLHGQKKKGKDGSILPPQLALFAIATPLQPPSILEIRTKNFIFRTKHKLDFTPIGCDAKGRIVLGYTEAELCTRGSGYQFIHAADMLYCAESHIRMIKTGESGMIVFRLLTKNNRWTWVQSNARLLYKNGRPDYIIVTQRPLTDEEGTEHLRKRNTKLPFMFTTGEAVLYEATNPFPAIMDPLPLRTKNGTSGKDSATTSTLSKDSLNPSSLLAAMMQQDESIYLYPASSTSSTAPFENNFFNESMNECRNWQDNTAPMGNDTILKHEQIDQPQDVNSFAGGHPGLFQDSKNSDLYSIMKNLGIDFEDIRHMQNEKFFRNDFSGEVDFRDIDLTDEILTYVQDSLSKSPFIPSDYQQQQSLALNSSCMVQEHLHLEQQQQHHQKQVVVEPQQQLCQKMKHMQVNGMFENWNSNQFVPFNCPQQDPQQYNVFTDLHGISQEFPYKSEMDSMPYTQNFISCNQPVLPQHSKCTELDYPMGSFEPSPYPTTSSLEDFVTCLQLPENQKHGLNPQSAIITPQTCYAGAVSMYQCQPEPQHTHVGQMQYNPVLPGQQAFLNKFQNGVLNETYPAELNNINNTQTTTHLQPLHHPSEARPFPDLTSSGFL
Outline: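 A multiplexed format paired cell viability (CellTiter-Fluor fluorescence) with AhR-dependent luciferase output (ONE-Glo luminescence) in the same wells of HepG2 DRE-luc cells after 24 h compound exposure at 37C.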

[8] = qHTS assay to identify small molecule that activate the aryl hydrocarbon receptor (AhR) signaling pathway - cell viability counter screen (AID 743086); conditions: HepG2-AhR-luc viability, CellTiter-Fluor, 24 h; series mostly up to 70.3 µM;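 further: HepG2 liver cells carrying the AhR DRE luciferase reporter; nearly all actives have a fitted effect of over 45% in size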
Outline: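 HepG2-AhR-luc (HG2L7.5c1) cells, 4000/well, treated 24 h at 37 C with compound; viability measured as CellTiter-Fluor fluorescence after 30 min in the same wells as the luciferase read.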

[9] = biological target: Peroxisome proliferator-activated receptor gamma (Homo sapiens) (UniProt P37231); experiment: qHTS assay to identify small molecule antagonists of the peroxisome proliferator-activated receptor gamma (PPARg) signaling pathway (AID 743191; calls by dose curve; further: nearly all actives have a fitted effect of over 30% in size; further: potency means the concentration at half of the fitted maximal effect); conditions: HEK293H PPARg-UAS-bla, beta-lactamase ratio, antagonist, 17 h; series mostly up to 62.6 µM
Peroxisome proliferator-activated receptor gamma (Homo sapiens), sequence (P37231 whole entry, looked up): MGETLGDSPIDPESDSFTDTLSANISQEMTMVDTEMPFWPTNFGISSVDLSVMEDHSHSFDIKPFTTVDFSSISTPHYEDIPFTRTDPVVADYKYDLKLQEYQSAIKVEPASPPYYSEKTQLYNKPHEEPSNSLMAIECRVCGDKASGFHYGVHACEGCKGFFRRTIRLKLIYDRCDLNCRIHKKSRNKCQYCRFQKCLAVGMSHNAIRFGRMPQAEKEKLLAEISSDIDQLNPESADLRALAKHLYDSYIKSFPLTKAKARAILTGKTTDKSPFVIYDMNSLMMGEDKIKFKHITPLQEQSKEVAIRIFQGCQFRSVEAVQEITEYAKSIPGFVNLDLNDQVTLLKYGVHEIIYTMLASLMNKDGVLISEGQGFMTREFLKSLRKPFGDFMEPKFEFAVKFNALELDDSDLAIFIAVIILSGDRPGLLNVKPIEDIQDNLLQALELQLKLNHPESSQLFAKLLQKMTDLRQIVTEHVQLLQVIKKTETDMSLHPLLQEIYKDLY
Outline: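 GeneBLAzer PPARg UAS-bla HEK293H cells, 5 h post-plating, exposed to compounds 17 h at 37C. LiveBLAzer B/G FRET substrate added for 1 h at room temperature; beta-lactamase reporter read by fluorescence intensity.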

[10] = qHTS assay to identify small molecule antagonists of the peroxisome proliferator-activated receptor gamma (PPARg) signaling pathway - cell viability counter screen (AID 743194); conditions: PPARg-bla HEK293H viability, CellTiter-Glo luminescence, 17 h, co-treated with 50 nM rosiglitazone; series mostly up to 62.6 µM; further: nearly all actives have a fitted effect of over 55% in size
Outline: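 Cytotoxicity counter screen in PPARg-bla HEK293H cells, same wells as reporter assay. Compounds plus 50 nM rosiglitazone (final) for 17 h at 37 C, then viability read by CellTiter-Glo luminescence.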

[11] = qHTS assay for small molecule agonists of the antioxidant response element (ARE) signaling pathway (AID 743202; active means well fitted activation curve with a large enough effect in the signal ratio in the repeat runs, not every such curve was filed as active; the % refers to the signal ratio); conditions: HepG2 ARE-bla reporter, beta-lactamase FRET, 16 h; series mostly up to 73.3 µM
Outline: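 ARE-bla HepG2 cells (beta-lactamase reporter under the antioxidant response element), plated 5 hours, then exposed to compounds 16 hours at 37 C. LiveBLAzer B/G FRET substrate added for 2 hours at room temperature; fluorescence intensity read.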

[12] = qHTS assay for small molecule agonists of the antioxidant response element (ARE) signaling pathway - cell viability counter screen (AID 743203; calls by dose curve; further: nearly all actives have a fitted effect of over 55% in size); conditions: ARE-bla HepG2 viability, CellTiter-Glo luminescence, 16 h; series mostly up to 73.3 µM
Outline: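 Cells (ARE-bla HepG2, 2,000/well) receive DMSO-dissolved compounds after a 5 hrs rest. Plates incubate 16 hrs at 37C/5% CO2. CellTiter-Glo luminescence is then recorded after 30 min at room temperature.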

[13] = qHTS assay for small molecule activators of the heat shock response signaling pathway - cell viability counter screen (AID 743209); conditions: HSE-bla HeLa viability, CellTiter-Glo luminescence, 5 h; series mostly up to 62.6 µM; further: nearly all actives have a fitted effect of over 50% in size
Outline: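 Quantitative HTS format, Tox21 10K library. HeLa cells carrying an HSE-driven beta-lactamase reporter were treated 5 h at 37 C, then assessed for viability by CellTiter-Glo luminescence.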

[14] = biological target: Peroxisome proliferator-activated receptor gamma (Homo sapiens) (UniProt P37231); experiment: qHTS assay to identify small molecule agonists of the peroxisome proliferator-activated receptor gamma (PPARg) signaling pathway (AID 743094; active means well fitted activation curve with a large enough effect in the signal ratio in the repeat runs, not every such curve was filed as active; the % refers to the signal ratio); conditions: HEK293H PPARg-UAS-bla, beta-lactamase FRET ratio, 17 h; series mostly up to 57 µM
Outline: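 Stably transfected HEK293H cells (GeneBLAzer PPARg UAS-bla) were incubated with test substances for 17 h at 37C after a 5 h pre-incubation; beta-lactamase activity was then detected by FRET substrate fluorescence.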

[15] = qHTS assay for small molecule activators of the heat shock response signaling pathway (AID 743210; active means well fitted activation curve with a large enough effect in the signal ratio in the repeat runs, with a control signal flat, not every such curve was filed as active; the % refers to the signal ratio); conditions: HeLa HSE-bla reporter, beta-lactamase ratio, 5 h; series mostly up to 62.6 µM
Outline: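 HSE-bla HeLa cells (beta-lactamase reporter under heat shock response elements), plated overnight, then exposed to compounds 5 h at 37 C; LiveBLAzer B/G FRET substrate added, 2.5 h at room temperature, fluorescence intensity read.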

[16] = biological target: Estrogen receptor (Homo sapiens) (UniProt P03372); experiment: qHTS assay to identify small molecule agonists of the estrogen receptor alpha (ER-alpha) signaling pathway (AID 743075; calls by dose curve;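 further: HEK293 GripTite cells with ER-alpha and UAS-driven beta-lactamase reporter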); conditions: HEK293 ER-alpha-UAS-bla, beta-lactamase FRET ratio, 18 h; series mostly up to 70.1 µM
Estrogen receptor (Homo sapiens), sequence (P03372 whole entry, looked up): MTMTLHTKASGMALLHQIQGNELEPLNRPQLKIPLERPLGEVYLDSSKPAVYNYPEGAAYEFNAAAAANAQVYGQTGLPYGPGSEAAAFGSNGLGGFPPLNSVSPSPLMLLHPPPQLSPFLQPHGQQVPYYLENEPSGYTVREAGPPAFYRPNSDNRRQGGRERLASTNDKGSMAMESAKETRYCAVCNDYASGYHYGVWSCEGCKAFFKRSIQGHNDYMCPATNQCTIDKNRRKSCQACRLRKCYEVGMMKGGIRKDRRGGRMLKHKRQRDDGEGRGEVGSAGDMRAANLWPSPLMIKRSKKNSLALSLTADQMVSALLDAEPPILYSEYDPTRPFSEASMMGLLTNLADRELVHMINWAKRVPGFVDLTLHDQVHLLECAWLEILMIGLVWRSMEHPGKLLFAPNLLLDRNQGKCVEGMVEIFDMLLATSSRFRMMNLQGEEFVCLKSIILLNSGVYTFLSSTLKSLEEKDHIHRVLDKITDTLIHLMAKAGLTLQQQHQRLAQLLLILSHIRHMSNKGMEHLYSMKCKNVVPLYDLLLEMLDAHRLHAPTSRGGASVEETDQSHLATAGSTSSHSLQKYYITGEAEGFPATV

[17] = biological target: Estrogen receptor (Homo sapiens) (UniProt P03372); experiment: qHTS assay to identify small molecule agonists of the estrogen receptor alpha (ER-alpha) signaling pathway using the BG1 cell line (AID 743079); conditions: BG1Luc4E2 cells, ERE-luciferase agonist, 22 h; series mostly up to 70.3 µM; further: nearly all actives have a fitted effect of over 20% in size
[18] = qHTS assay to identify small molecule antagonists of the estrogen receptor alpha (ER-alpha) signaling pathway using the BG1 cell line (AID 743080; calls by dose curve;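 further: BG1 cells stimulated with 17beta-estradiol alongside compound; nearly all actives have a fitted effect of over 25% in size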); conditions: BG1Luc4E2 ERE-luciferase antagonist mode, luminescence; series mostly up to 70.3 µM
Outline: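 Readout is ONE-Glo luminescence, taken 30 min at room temperature after reagent addition, preceded by a CellTiter-Fluor viability read; BG1-Luc-4E2 cells had received compound and 17beta-estradiol for 21.5 h at 37 C.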

Compound	Potency [1]	Potency [2]	outcome [3]	outcome [4]	Potency [5]	Potency (Aromatase (Homo sapiens))	Potency [6]	Potency [7]	Potency [8]	Potency [9]	outcome [10]	Potency [11]	Potency [12]	outcome [13]	outcome [14]	outcome [15]	Potency [16]	Potency [17]	outcome [18]
C[C@H]1C[C@@H](O)CC(C)(C)C1	inactive	inactive	inactive	inactive	inactive	inactive	inactive	inactive	inactive	inactive	inactive	inactive	inactive	inactive	–	–	–	–	–
O=C(O)CCCc1ccccc1	inactive	inactive	inactive	inactive	inactive	inactive	inactive	inactive	inactive	inactive	inactive	–	inactive	inactive	inactive	inactive	–	–	–
Nc1nc2c(ncn2COC(CO)CO)c(=O)[nH]1	inactive	inactive	inactive	inactive	–	inactive	inactive	inactive	inactive	inactive	inactive	inactive	inactive	inactive	inactive	inactive	inactive	inactive	–
O=C(O)COc1nn(Cc2ccccc2)c2ccccc12	inactive	inactive	inactive	inactive	inactive	inactive	inactive	inactive	inactive	inactive	inactive	inactive	inactive	inactive	–	inactive	inactive	inactive	–
FC(F)OC(Cl)C(F)(F)F (stereo not drawn)	inactive	inactive	inactive	inactive	inactive	inactive	inactive	inactive	inactive	inactive	–	inactive	inactive	inactive	inactive	inactive	–	–	–
CCc1ccc(O)c(OC)c1	inactive	inactive	inactive	inactive	inactive	inactive	inactive	inactive	inactive	inactive	inactive	–	inactive	inactive	inactive	inactive	–	–	–
NS(=O)(=O)c1ccccc1Cl	inactive	inactive	inactive	inactive	inactive	inactive	inactive	inactive	inactive	–	–	–	inactive	inactive	inactive	inactive	–	–	–
COC(C)(C)CCCC(C)CC=O (stereo not drawn)	inactive	inactive	inactive	inactive	inactive	inactive	inactive	inactive	inactive	inactive	inactive	–	inactive	inactive	inactive	inactive	–	–	–
CN1CCN(c2cc3c(cc2F)c(=O)c(C(=O)O)cn3-c2ccc(F)cc2)CC1	inactive	inactive	inactive	inactive	inactive	inactive	inactive	inactive	inactive	–	inactive	inactive	inactive	inactive	–	inactive	–	–	–
OC[C@]1(O)OC[C@@H](O)[C@H](O)[C@@H]1O	inactive	inactive	inactive	inactive	inactive	inactive	inactive	inactive	inactive	inactive	inactive	inactive	inactive	inactive	inactive	inactive	–	–	–
CC(C)(C)c1ccc(O)c(O)c1	70.9 µM (active) and 56.1 µM (active)	56.3 µM (active) and 24.3 µM (active)	inactive	inactive	inactive	inactive and 12.6 µM (active)	54.5 µM (active)	70.9 µM (active) and 34.4 µM (active)	inactive	18 µM (active)	inactive	–	–	inactive	inactive	–	–	–	–
C=C[Si](OC(=C)C)(OC(=C)C)OC(=C)C	inactive	inactive	inactive	inactive	inactive	inactive	inactive	inactive	inactive	inactive	inactive	inactive	inactive	inactive	–	inactive	inactive	–	inactive
CCCCCCCCCCCCN(CCCCCCCCCCCC)CCCCCCCCCCCC	inactive	inactive	inactive	inactive	inactive	inactive	inactive	inactive	inactive	inactive	–	inactive	inactive	inactive	inactive	inactive	–	–	–
Nc1cc(=O)[nH]c(N)n1	inactive	inactive	inactive	inactive	inactive	inactive	inactive	inactive	inactive	inactive	inactive	–	inactive	inactive	inactive	inactive	inactive	inactive	–

Reference: PubChem BioAssay (Tox21)
